The results in this text go back to PubChem BioAssay (NCI).

About 83,000 compounds went through this panel and 20% of them were active in at least one assay; those are over-represented in the sample as a whole.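 Results are percent growth after 48 hours of single-concentration exposure. 100 means growth as in untreated cells, lower positive values show inhibition; negative values down to -100 show cell death.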 Unmarked numbers belong to inactive results. Activity calls are given as the source filed them. Rule for the calls: active = growth percent below 10; inactive = the rest.

The first assay concerns SF-295 CNS. Kind of assay: NCI-60 one-dose screen, 48 h (100 = growth as untreated, 0 = no growth, -100 = all killed). The note with it: 10 µM unless noted.
On to `C/C=C(\C)C(C(=O)NC1CCCCC1)N(C(=O)C1CCc2cc(F)ccc2O1)c1ccc(Cl)cc1` (stereo not drawn), for which the growth is 97.5%.

Consider `N=C(N)c1ccc(-c2cc(Cl)cc(Cl)c2)cn1`, for which the growth was 98.2%.

On to `COc1ccc(-c2cc(-c3ccccc3)nc(SCCCC(=O)NO)n2)cc1OC`, for which the growth is -0.804% (active).

Take `CCC(C)/C(=C\C#N)NCCCN/C(=C/C#N)C(C)CC` (stereo not drawn): the growth is 105%.

For the compound `CC1=C(C#N)C(=O)NC(C)C1` (stereo not drawn), the growth was 99.9%.

For the compound `COc1cccc(/C=C2\Oc3cc(OCCCN4CCCC4)ccc3C2=O)c1OC`, the growth is 97.4%.

On to `COc1cc(C2C3=C(COC3=O)Nc3cc4c(cc32)CCC4)cc2c1OCO2` (stereo not drawn), for which the growth was 6.57% (active).

With `CCN(CC)c1ccc(/C=C2\Oc3ccc(O)c(I)c3C2=O)cc1`, the growth is 68.9%.

`C=C(C)[C@@H]1CC[C@]2(C(=O)O)CC[C@]3(C)[C@H](CC[C@@H]4[C@@]5(C)C[C@@H](CC#Cc6ccc(C(F)(F)F)cc6)[C@H](O)C(C)(C)[C@@H]5CC[C@]43C)[C@@H]12`: the growth is -21.6% (active).

As to `COc1ccc2c(c1)[nH]c(=O)c1c3cccc(F)c3cn21`, the growth was -32.1% (active).

With `CCOC(=O)C1=C(C)NC(C)=C(C(=O)OCC)C1(C)C`, the growth is 117%.

As for `COc1cccc(/C=C/C(=O)Nc2cc(OC)c3c(c2)OCO3)c1`, the growth is 89.8%.

As for `COc1cccc(-c2nc3sccn3c2-c2ccnc(NCCCNS(=O)(=O)c3ccc(F)cc3)c2)c1`, the growth was 18.6%.

As to `COc1ccc(S(=O)(=O)Nc2cc(/C=C\c3cc(OC)c(OC)c(OC)c3)cc(OC)c2OC)cc1`, the growth was 19.4%.

Turning to `Cc1ccc(C(=O)NCCCNc2nccc(-n3ccc4cccnc43)n2)cc1`, the growth is 96%.

Turning to `N/C(=N\C(N)=N\c1nc2ccccc2s1)c1ccncc1`, the growth is 74.1%.

`COC(=O)c1nc(-c2ccccc2)oc1S(=O)(=O)N1CCN(c2cccc(Cl)c2)CC1`: the growth was 90.8%.

As to `CCCCCCCCC(C)OC(=O)c1nn(C(C)=O)c2ccccc12` (stereo not drawn), the growth was 91.5%.

On to `Cc1ccc(N2CCN(C(C)C(N)=O)CC2)cc1` (stereo not drawn), for which the growth is 103%.

Take `COc1ccc(S(=O)(=O)NCCCNc2nccc(-c3c(-c4cccc([N+](=O)[O-])c4)nc4sccn34)n2)cc1`: the growth was 43.7%.

As for `COc1ccc(-n2c(=S)sc3c(Cl)nc(C)nc32)c(OC)c1`, the growth was 85.1%.

Turning to `N[C@@H]1CCN(C(=O)c2cc3cc(Cl)c(F)c(F)c3[nH]2)C1`, the growth is 94.9%.

Take `C=C[C@@H]1C[C@@H]2Cc3cc(F)ccc3N1O2`: the growth is 112%.

`CCCCN(CCCC)C(=O)CC`: the growth was 109%.

With `CC12CCC3C4(C)COC(c5ccco5)OC4CCC3(C)C1CC(C1=CCOC1=O)O2` (stereo not drawn), the growth was 97.9%.

`CCCCN(CCCC)C(=N)c1ccnc2ccccc12`: the growth was 93.8%.

With `C=C1C(=O)O[C@H]2[C@H]1CC/C(Cn1cc(CNC(=O)c3cc4ccccc4[nH]3)nn1)=C\CC[C@@]1(C)O[C@@H]21`, the growth is 110%.

As for `NC(=O)CCCN1C/C(=C\c2ccccc2)C(=O)c2ccccc21`, the growth is 94.3%.

In the case of `COc1cc(/C=C/C(=O)N2CCN(C(=O)/C=C/c3cc(OC)c(OC)c(OC)c3)CC2)cc(OC)c1OC`, the growth is 122%.

On to `COc1ccc(Nc2ncccc2C(=O)NCc2cn(Cc3cccc(Oc4ccccc4)c3)nn2)cc1`, for which the growth is 33.7%.

`c1ccc(-c2nnc(-c3ccccn3)s2)nc1`: the growth was 100%.

In the case of `C=C1CCC2C(C)(CO)C(O)CCC2(C)C1CC(NCc1ccccc1)C1=CCOC1=O` (stereo not drawn), the growth is 111%.

With `CCCCCCCCCCCC(=O)NCCC[N+](C)(C)CC(=O)[O-]`, the growth is 101%.

For `CC(C)CSc1nc(NN)c(C#N)c(-c2ccc(F)cc2)n1`, the growth is 44.7%.

On to `O=c1[nH]c(-c2ccccc2)nc(CN2CCCCC2)c1O`, for which the growth was 121%.

Consider `Cc1ccc(S(=O)(=O)Nc2c(Br)cc(Br)cc2C(N)=O)cc1`, for which the growth was 97.3%.

With `Nc1nc(-c2ccccc2)c(CCCOc2ccc(NC(=O)CBr)cc2)c(=O)[nH]1`, the growth is 117%.

As to `Nc1cccc(-c2nc3sccn3c2-c2ccnc(NCCNS(=O)(=O)c3ccc(C(F)(F)F)cc3)n2)c1`, the growth was 46.6%.

For `Cc1ccc(-c2nc(C#N)c(S(=O)(=O)n3nc(-c4ccccc4)cc3N)o2)cc1`, the growth was 104%.

A further assay concerns SF-539 CNS. The assay is described as above. The note with it: 10 µM unless noted.
As to `C/C=C(\C)C(C(=O)NC1CCCCC1)N(C(=O)C1CCc2cc(F)ccc2O1)c1ccc(Cl)cc1` (stereo not drawn), the growth is 98.2%.

As for `N=C(N)c1ccc(-c2cc(Cl)cc(Cl)c2)cn1`, the growth was 89.6%.

For `COc1ccc(-c2cc(-c3ccccc3)nc(SCCCC(=O)NO)n2)cc1OC`, the growth was 14.8%.

Regarding `CCC(C)/C(=C\C#N)NCCCN/C(=C/C#N)C(C)CC` (stereo not drawn), the growth was 97.1%.

As to `CC1=C(C#N)C(=O)NC(C)C1` (stereo not drawn), the growth was 97.9%.

For the compound `COc1cccc(/C=C2\Oc3cc(OCCCN4CCCC4)ccc3C2=O)c1OC`, the growth is 94.6%.

In the case of `COc1cc(C2C3=C(COC3=O)Nc3cc4c(cc32)CCC4)cc2c1OCO2` (stereo not drawn), the growth is 10.2%.

With `CCN(CC)c1ccc(/C=C2\Oc3ccc(O)c(I)c3C2=O)cc1`, the growth is 58.3%.

On to `C=C(C)[C@@H]1CC[C@]2(C(=O)O)CC[C@]3(C)[C@H](CC[C@@H]4[C@@]5(C)C[C@@H](CC#Cc6ccc(C(F)(F)F)cc6)[C@H](O)C(C)(C)[C@@H]5CC[C@]43C)[C@@H]12`, for which the growth was -59.5% (active).

Take `COc1ccc2c(c1)[nH]c(=O)c1c3cccc(F)c3cn21`: the growth was 22.8%.

`CCOC(=O)C1=C(C)NC(C)=C(C(=O)OCC)C1(C)C`: the growth is 91.7%.

Consider `COc1cccc(/C=C/C(=O)Nc2cc(OC)c3c(c2)OCO3)c1`, for which the growth was 111%.

For `COc1cccc(-c2nc3sccn3c2-c2ccnc(NCCCNS(=O)(=O)c3ccc(F)cc3)c2)c1`, the growth is 67.2%.

Take `COc1ccc(S(=O)(=O)Nc2cc(/C=C\c3cc(OC)c(OC)c(OC)c3)cc(OC)c2OC)cc1`: the growth is 0.203% (active).

Take `Cc1ccc(C(=O)NCCCNc2nccc(-n3ccc4cccnc43)n2)cc1`: the growth was 99.2%.

Regarding `N/C(=N\C(N)=N\c1nc2ccccc2s1)c1ccncc1`, the growth was 68.2%.

In the case of `COC(=O)c1nc(-c2ccccc2)oc1S(=O)(=O)N1CCN(c2cccc(Cl)c2)CC1`, the growth was 105%.

On to `CCCCCCCCC(C)OC(=O)c1nn(C(C)=O)c2ccccc12` (stereo not drawn), for which the growth is 98.7%.

On to `Cc1ccc(N2CCN(C(C)C(N)=O)CC2)cc1` (stereo not drawn), for which the growth was 110%.

On to `COc1ccc(S(=O)(=O)NCCCNc2nccc(-c3c(-c4cccc([N+](=O)[O-])c4)nc4sccn34)n2)cc1`, for which the growth was 75.6%.

With `COc1ccc(-n2c(=S)sc3c(Cl)nc(C)nc32)c(OC)c1`, the growth is 20%.

`N[C@@H]1CCN(C(=O)c2cc3cc(Cl)c(F)c(F)c3[nH]2)C1`: the growth was 86.8%.

On to `C=C[C@@H]1C[C@@H]2Cc3cc(F)ccc3N1O2`, for which the growth is 107%.

With `CCCCN(CCCC)C(=O)CC`, the growth is 112%.

With `CC12CCC3C4(C)COC(c5ccco5)OC4CCC3(C)C1CC(C1=CCOC1=O)O2` (stereo not drawn), the growth was 107%.

Regarding `CCCCN(CCCC)C(=N)c1ccnc2ccccc12`, the growth is 113%.

Consider `C=C1C(=O)O[C@H]2[C@H]1CC/C(Cn1cc(CNC(=O)c3cc4ccccc4[nH]3)nn1)=C\CC[C@@]1(C)O[C@@H]21`, for which the growth was 6.92% (active).

Regarding `NC(=O)CCCN1C/C(=C\c2ccccc2)C(=O)c2ccccc21`, the growth was 105%.

For the compound `COc1cc(/C=C/C(=O)N2CCN(C(=O)/C=C/c3cc(OC)c(OC)c(OC)c3)CC2)cc(OC)c1OC`, the growth is 103%.

Consider `COc1ccc(Nc2ncccc2C(=O)NCc2cn(Cc3cccc(Oc4ccccc4)c3)nn2)cc1`, for which the growth is 33.6%.

As to `c1ccc(-c2nnc(-c3ccccn3)s2)nc1`, the growth was 99.8%.

In the case of `C=C1CCC2C(C)(CO)C(O)CCC2(C)C1CC(NCc1ccccc1)C1=CCOC1=O` (stereo not drawn), the growth is 101%.

As to `CCCCCCCCCCCC(=O)NCCC[N+](C)(C)CC(=O)[O-]`, the growth was 94.3%.

Regarding `CC(C)CSc1nc(NN)c(C#N)c(-c2ccc(F)cc2)n1`, the growth is 65.9%.

With `O=c1[nH]c(-c2ccccc2)nc(CN2CCCCC2)c1O`, the growth is 108%.

For `Cc1ccc(S(=O)(=O)Nc2c(Br)cc(Br)cc2C(N)=O)cc1`, the growth is 101%.

`Nc1nc(-c2ccccc2)c(CCCOc2ccc(NC(=O)CBr)cc2)c(=O)[nH]1`: the growth is 93.1%.

In the case of `Nc1cccc(-c2nc3sccn3c2-c2ccnc(NCCNS(=O)(=O)c3ccc(C(F)(F)F)cc3)n2)c1`, the growth was 32%.

As for `Cc1ccc(-c2nc(C#N)c(S(=O)(=O)n3nc(-c4ccccc4)cc3N)o2)cc1`, the growth is 97%.
